Several values for one entry are separate records, joined by “and”; a condition that tells them apart may be missing. Equal values may be shown once. Records with an inconclusive call do not appear. More than one record can exist for a structure, and the calls need not agree. Activity calls are given as the source filed them. Rule for the calls, unless noted: active = hit-call score of the fitted dose curve at least 0.9, where 1 is the maximum; inactive = score below 0.9.
Columns and labels:
[1] = read-out: Nuclear factor erythroid 2-related factor 2 (Homo sapiens) (UniProt Q16236); assay: LTEA_HepaRG_NFE2L2: Life Technologies and Expression Analysis (LTEA) Assay for Nuclear factor erythroid 2-related factor 2 (NFE2L2) Transcription Factor using HepaRG (AID 2283527); details: mRNA level, 48 h; actives raise or lower the signal
How it was run: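 HepaRG, 48 h dosing, 8-pt half-log series from 100 uM in 0.5% DMSO, duplicates. Read-out: NFE2L2 mRNA by qRT-PCR (ACTB/GAPDH/POLR2A normalization). Bidirectional curve fit vs DMSO baseline.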

[2] = read-out: succinate dehydrogenase complex iron sulfur subunit B (SDHB), SDHB (gene 6390); assay: LTEA_HepaRG_SDHB: Life Technologies and Expression Analysis (LTEA) Assay for succinate dehydrogenase complex iron sulfur subunit B (SDHB) using HepaRG (AID 2283528); details: mRNA level, 48 h; actives raise or lower the signal
How it was run: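 HepaRG, 48 h exposure, 8-pt half-log series from 100 uM in 0.5% DMSO, duplicates. Readout: SDHB mRNA by Fluidigm qRT-PCR vs housekeeping genes; bidirectional fit relative to DMSO.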

[3] = read-out: Signal transducer and activator of transcription 3 (Homo sapiens) (UniProt P40763); assay: LTEA_HepaRG_STAT3: Life Technologies and Expression Analysis (LTEA) Assay for Signal transducer and activator of transcription (STAT3) using HepaRG (AID 2283529); details: mRNA level, 48 h; actives raise or lower the signal
How it was run: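 HepaRG, 48 h exposure, 8-pt half-log series (top 100 uM), 0.5% DMSO vehicle, duplicates. Readout: STAT3 transcript by Fluidigm qRT-PCR, housekeeping-normalized; bidirectional fit vs DMSO baseline.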

[4] = read-out: solute carrier (SLCO1B1), SLCO1B1 (gene 10599); assay: LTEA_HepaRG_SLCO1B1: Life Technologies and Expression Analysis (LTEA) Assay for solute carrier (SLCO1B1) using HepaRG (AID 2283530); details: mRNA level, 48 h; actives raise or lower the signal
How it was run: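 Gain or loss of SLCO1B1 mRNA is fitted against the 0.5% DMSO vehicle in human HepaRG liver cells treated 48 h at up to 100 uM in half-log steps. Expression comes from qRT-PCR normalized to endogenous controls.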

[5] = read-out: sulfotransferase 2A1 (SULT2A1), SULT2A1 (gene 6822); assay: LTEA_HepaRG_SULT2A1: Life Technologies and Expression Analysis (LTEA) Assay for sulfotransferase 2A1 (SULT2A1) using HepaRG (AID 2283531); details: mRNA level, 48 h; actives raise or lower the signal
How it was run: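 Cells were plated and cultured 48 h, switched to serum-free induction medium, then dosed in duplicate for 48 h (8 concentrations, max 100 uM). RNA was isolated and SULT2A1 expression measured by qRT-PCR; gain or loss of signal fitted relative to DMSO.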

[6] = read-out: Transforming Growth Factor (TGFA), TGFA (gene 7039); assay: LTEA_HepaRG_TGFA: Life Technologies and Expression Analysis (LTEA) Assay for Transforming Growth Factor (TGFA) using HepaRG (AID 2283532); details: mRNA level, 48 h; actives raise or lower the signal
How it was run: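 qRT-PCR read-out of TGFA transcript, normalized to three housekeeping genes, fitted bidirectionally against 0.5% DMSO baseline. Human HepaRG cultures received chemicals for 48 h at eight half-log concentrations, top 100 uM.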

[7] = read-out: Transforming Growth Factor (TGFB1), TGFB1 (gene 7040); assay: LTEA_HepaRG_TGFB1: Life Technologies and Expression Analysis (LTEA) Assay for Transforming Growth Factor (TGFB1) Transporter using HepaRG (AID 2283533); details: mRNA level, 48 h; actives raise or lower the signal
How it was run: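 Expression change of TGFB1 in human HepaRG cells is measured after a 48 h chemical exposure, up to 100 uM in 0.5% DMSO vehicle. Curves are fitted in both directions relative to the DMSO baseline.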

TIMP1, TIMP1 (gene 7076) = assay: LTEA_HepaRG_TIMP1: Life Technologies and Expression Analysis (LTEA) Assay for TIMP1 using HepaRG (AID 2283534); details: mRNA level, 48 h; actives raise or lower the signal
How it was run: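 We dosed human liver HepaRG cultures for 48 hours with up to 100 uM test chemical and measured TIMP1 expression by qRT-PCR. Activity in either direction is fitted relative to the 0.5% DMSO vehicle.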

[8] = read-out: Tumor necrosis factor receptor 1 (TNFRSF1A), TNFRSF1A (gene 7132); assay: LTEA_HepaRG_TNFRSF1A: Life Technologies and Expression Analysis (LTEA) Assay for Tumor necrosis factor receptor 1 (TNFRSF1A) using HepaRG (AID 2283535); details: mRNA level, 48 h; actives raise or lower the signal
How it was run: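 Expression of TNFRSF1A in human HepaRG liver cells was measured by qRT-PCR 48 h after chemical dosing (maximum 100 uM). Bidirectional curve fitting used 0.5% DMSO as baseline.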

[9] = read-out: Thyroid Hormone Responsive (THRSP), THRSP (gene 7069); assay: LTEA_HepaRG_THRSP: Life Technologies and Expression Analysis (LTEA) Assay for Thyroid Hormone Responsive (THRSP) using HepaRG (AID 2283536); details: mRNA level, 48 h; actives raise or lower the signal
How it was run: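 qRT-PCR read-out (Fluidigm TaqMan), housekeeping-normalized (ACTB/GAPDH/POLR2A). HepaRG, 48 h chemical exposure, 8-pt half-log series from 100 uM in 0.5% DMSO, duplicates. Bidirectional curve fit vs 0.5% DMSO baseline.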

[10] = read-out: Cellular tumor antigen p53 (Homo sapiens) (UniProt P04637); assay: LTEA_HepaRG_TP53: Life Technologies and Expression Analysis (LTEA) Assay for Tumor Protein P53 (TP53) using HepaRG (AID 2283537); details: mRNA level, 48 h; actives raise or lower the signal
How it was run: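 HepaRG, 48 h exposure, top 100 uM, half-log 8-point, 0.5% DMSO vehicle, duplicates. Read: TP53 mRNA by TaqMan qRT-PCR, normalised to ACTB/GAPDH/POLR2A; bidirectional fit vs DMSO.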

[11] = read-out: UDP glucuronosyltransferase (UGT1A1), UGT1A1 (gene 54658); assay: LTEA_HepaRG_UGT1A1: Life Technologies and Expression Analysis (LTEA) Assay for UDP glucuronosyltransferase (UGT1A1) using HepaRG (AID 2283538); details: mRNA level, 48 h; actives raise or lower the signal
How it was run: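 Cells are plated, cultured 48 h, switched to serum-free induction medium, then dosed 48 h at eight concentrations (max 100 uM, 0.5% DMSO). RNA is isolated and UGT1A1 expression measured by qRT-PCR; changes versus DMSO are fitted in both directions.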

[12] = read-out: UDP glucuronosyltransferase (UGT1A6), UGT1A6 (gene 54578); assay: LTEA_HepaRG_UGT1A6: Life Technologies and Expression Analysis (LTEA) Assay for UDP glucuronosyltransferase (UGT1A6) using HepaRG (AID 2283539); details: mRNA level, 48 h; actives raise or lower the signal
How it was run: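 Endpoint is UGT1A6 transcript induction or loss in a human liver cell line, quantified by TaqMan qRT-PCR 48 h after dosing. Concentrations ran from 100 uM downward in half-log steps in 0.5% DMSO; activity was fitted in both directions versus vehicle.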

[13] = LTEA_HepaRG_LDH_cytotoxicity: Cytotoxicity Assessment in the Life Technologies and Expression Analysis (LTEA) Assay (AID 2283563; active = hit-call score of the fitted dose curve at least 0.9, where 1 is the maximum;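 for AC50: LDH activity released into spent culture medium as a marker of cell death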)
How it was run: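 Human HepaRG hepatic cells are treated with test chemicals for 48 h at up to 100 uM in 0.5% DMSO. Cytotoxicity is scored from medium LDH against the vehicle control.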

[14] = ATG_XTT_Cytotoxicity: Cytotoxicity Assessment in the Attagene TRANS-FACTORIAL HepG2 Assay (AID 2283584; active = hit-call score of the fitted dose curve at least 0.9, where 1 is the maximum;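 for AC50: XTT signal for cell number as viability in transfected HepG2 cells; cells exposed to compound for 24 h before reading; active means loss of viability signal versus DMSO baseline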)
How it was run: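 Transfect HepG2 with GAL4-UAS reporter units, dose compound, incubate 24 h, then measure viable cell number by XTT. Fit concentration response against DMSO baseline.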

[15] = target: Cellular tumor antigen p53 (Homo sapiens) (UniProt P04637); assay: TOX21_p53_BLA_p3_ratio: Tox21 HCT-116 p53 Agonism Beta-lactamase Assay, Ratio, Phase 3 (AID 2283596; active = hit-call score of the fitted dose curve at least 0.9, where 1 is the maximum)
Chain of Cellular tumor antigen p53 (Homo sapiens) (P04637 whole entry, looked up): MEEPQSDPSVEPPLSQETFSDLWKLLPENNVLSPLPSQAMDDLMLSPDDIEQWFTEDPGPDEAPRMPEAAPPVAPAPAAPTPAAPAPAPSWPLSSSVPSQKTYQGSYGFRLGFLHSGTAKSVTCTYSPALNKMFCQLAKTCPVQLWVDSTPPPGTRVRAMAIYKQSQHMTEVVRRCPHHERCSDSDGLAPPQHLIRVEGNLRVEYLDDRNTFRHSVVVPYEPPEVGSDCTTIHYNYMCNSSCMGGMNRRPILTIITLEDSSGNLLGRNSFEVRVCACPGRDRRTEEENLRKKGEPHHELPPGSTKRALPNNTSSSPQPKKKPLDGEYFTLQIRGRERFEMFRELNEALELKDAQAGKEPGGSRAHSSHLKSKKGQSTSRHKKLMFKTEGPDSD
How it was run: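 Cells were seeded at 4000/well, rested 5 h at 37C, then dosed with DMSO compound solutions (217-fold dilution) for 16 h. CCF4-AM substrate was loaded for 2 h at room temperature, and the 460/530 nm emission ratio was fitted for gain of signal versus DMSO.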

[16] = read-out: X-box binding protein 1 (XBP1), XBP1 (gene 7494); assay: LTEA_HepaRG_XBP1: Life Technologies and Expression Analysis (LTEA) Assay for X-box binding protein 1 (XBP1) using HepaRG (AID 2283540); details: mRNA level, 48 h; actives raise or lower the signal
How it was run: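 Human HepaRG monolayers receive test chemical for 48 h across an eight-point half-log series starting at 100 uM. XBP1 mRNA gain or loss is scored against DMSO by qRT-PCR.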

[17] = TOX21_p53_BLA_p2_viability: Viability Assessment in the Tox21 HCT-116 p53 Agonism Beta-lactamase Assay, Phase 2 (AID 2283591; active = hit-call score of the fitted dose curve at least 0.9, where 1 is the maximum;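 note: compound exposure lasted 16 h at 37 °C; actives lower the ATP signal meaning cytotoxicity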)
How it was run: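 HCT116 p53-bla cells, 4000/well, dosed after 5 h plating (217-fold dilution of DMSO stocks) and incubated 16 h at 37C. Viability taken as cellular ATP by CellTiter-Glo luminescence after 30 min RT; signal loss marks cytotoxicity.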

[18] = TOX21_p53_BLA_p3_viability: Viability Assessment in the Tox21 HCT-116 p53 Agonism Beta-lactamase Assay, Phase 3 (AID 2283593; active = hit-call score of the fitted dose curve at least 0.9, where 1 is the maximum;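 note: cells exposed to compound for 16 h before reading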)
How it was run: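 HCT116 cells, 4000/well, dosed 5 h after plating by pin transfer (217-fold dilution from DMSO stock) and incubated 16 h at 37C, 5% CO2. Viability read as ATP luminescence with CellTiter-Glo after 30 min at room temperature.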

[19] = target: Cellular tumor antigen p53 (Homo sapiens) (UniProt P04637); assay: TOX21_p53_BLA_p2_ratio: Tox21 HCT-116 p53 Agonism Beta-lactamase Assay, Ratio, Phase 2 (AID 2283592; active = hit-call score of the fitted dose curve at least 0.9, where 1 is the maximum)
How it was run: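 Cleaved-to-uncleaved substrate ratio (460 vs 530 nm) measured in HCT116 cells with an inducible beta-lactamase reporter linked to p53 activity. Compounds incubated 16 h at 37C before 2 h room-temperature CCF4-AM loading.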

Measured: AC50

Chain of Nuclear factor erythroid 2-related factor 2 (Homo sapiens) (Q16236 whole entry, looked up): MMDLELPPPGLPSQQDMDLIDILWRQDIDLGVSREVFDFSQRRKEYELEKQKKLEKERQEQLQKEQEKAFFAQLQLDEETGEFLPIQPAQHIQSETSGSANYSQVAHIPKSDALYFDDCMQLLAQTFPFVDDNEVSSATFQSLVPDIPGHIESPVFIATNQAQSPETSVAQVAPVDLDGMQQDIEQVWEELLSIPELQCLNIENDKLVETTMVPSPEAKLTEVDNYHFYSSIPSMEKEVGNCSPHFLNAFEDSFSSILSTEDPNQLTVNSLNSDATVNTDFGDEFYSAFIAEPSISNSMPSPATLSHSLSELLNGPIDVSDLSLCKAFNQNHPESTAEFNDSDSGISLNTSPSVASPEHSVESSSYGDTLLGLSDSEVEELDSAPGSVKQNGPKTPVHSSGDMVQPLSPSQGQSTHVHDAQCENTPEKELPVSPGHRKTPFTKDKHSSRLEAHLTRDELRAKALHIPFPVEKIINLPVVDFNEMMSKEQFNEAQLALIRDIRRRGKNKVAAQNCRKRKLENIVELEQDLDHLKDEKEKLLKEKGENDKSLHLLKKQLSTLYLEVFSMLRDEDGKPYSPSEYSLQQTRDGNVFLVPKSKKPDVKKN
Chain of Signal transducer and activator of transcription 3 (Homo sapiens) (P40763 whole entry, looked up): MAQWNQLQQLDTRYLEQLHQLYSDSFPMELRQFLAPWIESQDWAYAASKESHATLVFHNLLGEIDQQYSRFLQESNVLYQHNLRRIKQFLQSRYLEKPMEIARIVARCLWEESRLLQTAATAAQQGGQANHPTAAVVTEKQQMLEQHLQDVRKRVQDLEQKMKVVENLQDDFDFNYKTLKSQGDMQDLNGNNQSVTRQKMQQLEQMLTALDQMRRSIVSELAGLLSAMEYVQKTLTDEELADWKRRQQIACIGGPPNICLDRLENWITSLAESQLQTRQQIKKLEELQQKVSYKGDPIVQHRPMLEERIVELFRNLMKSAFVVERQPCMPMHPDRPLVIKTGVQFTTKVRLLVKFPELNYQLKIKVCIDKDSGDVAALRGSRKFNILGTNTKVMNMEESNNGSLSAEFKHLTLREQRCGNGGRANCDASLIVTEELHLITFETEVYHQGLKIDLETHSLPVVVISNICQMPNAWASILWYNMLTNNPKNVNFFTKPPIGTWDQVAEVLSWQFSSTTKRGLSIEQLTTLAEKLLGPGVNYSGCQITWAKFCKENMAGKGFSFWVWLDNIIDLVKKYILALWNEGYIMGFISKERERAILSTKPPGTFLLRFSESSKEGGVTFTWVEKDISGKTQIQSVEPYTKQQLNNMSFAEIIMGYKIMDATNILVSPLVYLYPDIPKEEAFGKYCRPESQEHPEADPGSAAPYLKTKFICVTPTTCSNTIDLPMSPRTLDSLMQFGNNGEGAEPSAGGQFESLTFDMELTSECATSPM

OC1CCCCC1
not listed: [16] | [17] | [18] | [19]
inactive: all other assays above

C[C@@H]1C[C@H]2[C@@H]3CCC4=CC(=O)C=C[C@]4(C)[C@@]3(F)[C@@H](O)C[C@]2(C)[C@@]1(O)C(=O)COP(=O)(O)O
not listed: [15] | [16] | [17] | [18] | [19]
inactive: all other assays above

ClC1=C(Cl)C(Cl)(Cl)C(Cl)=C1Cl
active: [15] 19.2 µM and 2.22 µM
not listed: [5] | [18] | [19]
inactive: all other assays above

O=C(O)c1ccccc1C(c1ccc(O)cc1)c1ccc(O)cc1
not listed: [10] | [14] | [15] | [16] | [17] | [18] | [19]
inactive: all other assays above

CCCCCCCCCCCCN1CCCC1=O
active: [14] 155 µM | [15] 67.1 µM
not listed: [18] | [19]
inactive: all other assays above

CC#C[C@]1(O)CC[C@H]2[C@@H]3CCC4=CC(=O)CCC4=C3[C@@H](c3ccc(N(C)C)cc3)C[C@@]21C
active: [1] 50 µM | [2] 26.2 µM | [4] 84.2 µM | [6] 44.9 µM | [7] 3.49 µM | TIMP1, TIMP1 (gene 7076) 83.9 µM | [9] 11.3 µM | [10] 20.4 µM | [11] 77.2 µM | [12] 79.8 µM | [16] 53.4 µM | [13] 11.5 µM | [15] 20.1 µM
inactive: [3] | [8] | [14] | [17] | [18] | [15]

CC(C)CCCCCCOC(=O)CCCCC(=O)OCCCCCCC(C)C
not listed: [14] | [15] | [16] | [18]
inactive: all other assays above

N#C[C@@H]1CC(F)(F)CN1C(=O)CNC1CC2CCC(C1)N2c1ncccn1 (some centres undefined)
active: [3] 12.5 µM
not listed: [14] | [15] | [19]
inactive: all other assays above

CCc1nn(C2CCCCC2)c2cc(C3(C#N)CCC(C(=O)O)CC3)ccc12 (centres undefined)
inactive: [2] | [3] | [8] | [12] | [16] | [13] | [17] | [18]
active: [1] 50 µM | [4] 56.2 µM | [6] 65.5 µM | [7] 33.2 µM | TIMP1, TIMP1 (gene 7076) 33.8 µM | [9] 79.3 µM | [10] 50 µM | [11] 11.8 µM | [19] 46.3 µM | [15] 73.5 µM
